Drawing on PubChem BioAssay AID686978 (National Center for Advancing Translational Sciences (NCATS), 2013), this text covers Potency for 69 molecules.

“And” between values parts separate entries of the source, which are not always exact repeats. Equal values may be shown once. Hit rate of the full screen: of about 420,000 compounds, about 64,000 (15%) were called active. Inconclusive results (about 27%) are left out. Calls come from the whole dose curve; as a rule, active = well fitted inhibition curve with a large enough effect; inconclusive = small, poorly fitted or top-dose-only effect; inactive = flat fitted curve, though single readings scatter. Only a sample is shown. A call without a number means that no potency is given here.
Potency is the fitted concentration of half-maximal effect.

The nature of the assay: qHTS for Inhibitors of human tyrosyl-DNA phosphodiesterase 1 (TDP1): qHTS in cells in absence of CPT. Note: nearly all actives have a fitted effect of over 55% in size. As to conditions: DT40 Tdp1-/- hTDP1 cells, no CPT, ATP luminescence, 48 h; activity change, negative = growth inhibition: at 46.2 µM (top of the series). Put shortly:
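Readout: luminescence from CellTiter-Glo after 30 min in the dark at RT. Cells: DT40 Tdp1-/- with stable hTDP1, 400/well. Exposure: compounds alone, ≥48 hr, 37 °C.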
As for `COc1ccccc1-c1nnc(SCC(=O)Nc2cc(C)on2)o1`, the Potency result was “inactive”.
The entry for `Cc1c(O)cc2c(c1C)O[C@](C)(CCC[C@H](C)CCC[C@H](C)CCCC(C)C)CC2` is “inactive”; for `Cc1ccc(OCCCn2c(=O)oc3ccccc32)cc1` it is “inactive”; for `O=C(CN1C(=O)COc2ccccc21)Nc1ccc(F)cc1` it is “inactive”.
The figure for `COc1ccccc1NC(=O)/C=C/C(N)=O` is 2.91 µM (active); for `COc1ccc(Br)c2c1C(=O)CC2` it is “inactive”.
As to `CCN(CC(=O)NCc1cccs1)C(=O)c1cccc(S(=O)(=O)Nc2ccccc2OC)c1`, the Potency result is “inactive”.
The entry for `CC1(C)CC(=O)C=C(NCCCN2CCCC2=O)C1` is “inactive”; for `O=C(CSc1nc(=O)n(Cc2cccnc2)c2c1CCC2)Nc1ccc(F)cc1F` it is “inactive”.
With `COc1ccc(S(=O)(=O)N2CCC(C(=O)N3CCc4ccccc4C3)CC2)cc1OC`, the Potency was 29.1 µM (active).
Turning to `O=C(CCNC(=O)Cn1ccc2ccccc2c1=O)NCCC1=CCCCC1`, the Potency entry is “inactive”.
The same measure for `CCc1nn(CCCC(=O)NCc2ccccc2OC)c(=O)c2cc3occc3n12`: “inactive”; for `O=C(COC(=O)C1(c2ccc(F)cc2)CCCC1)N1CCNC1=O`: “inactive”; for `COC(=O)COc1ccc2c(=O)c(Oc3ccccc3Br)coc2c1`: “inactive”.
The same measure for `Nc1ccc(C(=O)OCC(=O)NC2CCCc3ccccc32)cc1[N+](=O)[O-]` (centres undefined): “inactive”.
With `O=C(c1cccs1)n1nc(NCc2ccccc2)nc1NCc1ccccc1`, the Potency result was “inactive”.
The figure for `CCOC(=O)C(C)n1nc(-c2ccccc2)c2ccccc2c1=O` (centres undefined) is 14.6 µM (active).
The entry for `CCCNC(=O)C1(C)CCN(C(=O)c2ccccc2OC(F)(F)F)C1` (centres undefined) is “inactive”.
The same measure for `CCN(CC)c1ccc(C(=O)Nn2c(C)nc3ccccc3c2=O)cc1`: “inactive”; for `CC(=O)Nc1ccc(S(=O)(=O)Nc2ccc(N3CCOCC3)c(F)c2)cc1`: “inactive”; for `CCC(=O)Nc1c(C(=O)N2CCN(c3ccc(F)cc3)CC2)oc2ccccc12`: 25.9 µM (active).
As to `COc1ccc(-n2c(=O)c(-c3cn(C)c4ccccc34)nc3cnc(OC)nc32)cc1`, the Potency entry was “inactive”.
The same measure for `CCCCC12CN3CC(C)(CN(C1)C3c1ccc(O)c(OC)c1)C2=O` (centres undefined): “inactive”; for `Cc1ccc(C(=O)N/N=C/c2sc(=O)n(Cc3cccc(C(=O)O)c3)c2Cl)cc1`: “inactive”; for `Cc1ccc(SCC2=NNC(=O)C2)cc1`: “inactive”.
Turning to `Cc1ccc2c(c1)N(CC(=O)NCCCN1CCCCC1)C(=O)c1cccnc1O2`, the Potency result was “inactive”.
The entry for `CC(C)=C1C2CCC1C1C(=O)N(NC(=O)c3ccco3)C(=O)C21` (centres undefined) is “inactive”.
The entry for `O=C(CN(C(=O)c1csnn1)c1cccc(Cl)c1)NC1CCCC1` is “inactive”.
The entry for `CSc1nc(C)nc2c1c(=O)n(C)c(=O)n2C` is “inactive”.
As to `C=CCC[C@@H](Cc1ccc(F)cc1)C(=O)OC[C@H](Cc1c[nH]c2ccccc12)NC(=O)[C@@H](CC=C)CC(=O)N(CCO)Cc1ccccc1`, the Potency is 16.4 µM (active).
The figure for `Cc1cccc(N(C)C(=O)c2cc3c(=O)[nH]c4ccc(C)cc4c3s2)c1` is 5.17 µM (active); for `CCCSC(=S)NC1CCS(=O)(=O)C1` (centres undefined) it is 20.6 µM (active).
The same measure for `Cc1ccc(NS(=O)(=O)c2ccc(C(C)(C)C)cc2)cn1`: “inactive”.
The same measure for `O=C(NCc1cccs1)C(=O)NCC1OCCCN1S(=O)(=O)c1ccc(F)cc1` (centres undefined): “inactive”; for `COc1cc(C=NNC(=O)c2cccnc2)ccc1OC(=O)c1ccccc1F`: “inactive”.
Consider `CCOc1ccc(NC(=O)CSc2ncnc3c2sc2ccccc23)cc1`, for which the Potency entry was “inactive”.
The entry for `CC1CN(C(=S)Nc2ccc(Br)cc2Cl)CC(C)O1` (centres undefined) is “inactive”; for `COc1cccc(NC(=O)C2CCN(c3cc(C)nc4c(-c5ccc(Cl)cc5)c(C)nn34)CC2)c1` it is “inactive”.
The entry for `O=C(Cc1ccccc1)NNS(=O)(=O)c1ccc([N+](=O)[O-])cc1` is “inactive”.
For `S=c1[nH]nc(-c2ccco2)n1/N=C/c1ccccc1`, the Potency entry is “inactive”.
The same measure for `COC(=O)c1cc(NC(=O)c2cccnc2)ccc1N1CCOCC1`: “inactive”; for `CCCOc1ccc(Cc2c(O)nc(N)[nH]c2=O)cc1C`: “inactive”; for `CCOC(=O)C1(CCOc2ccccc2)CCN(Cc2ccc(C#CCCO)cc2)CC1`: 16.4 µM (active).
The same measure for `COC(=O)c1cn(C(=O)c2ccc(Cl)cc2)c2ccccc12`: “inactive”.
The entry for `O=C(Cc1ccccc1F)NC1CCSc2ccccc21` (centres undefined) is “inactive”; for `COc1ccccc1NC(=O)CN1C(=O)c2ccccc2Sc2ccc(C(=O)N3CCCC3)cc21` it is “inactive”; for `Cc1ccc(C(C)(C)C)c(OCCCCN2CCCC2)c1` it is 29.1 µM (active).
On to `COc1ccc(S(=O)(=O)NNC(=O)Nc2ccc(C)cc2)c(OC)c1`, for which the Potency entry was “inactive”.
The entry for `Cc1ccc(S(=O)(=O)N2CCN(C(=O)c3ccc(-n4cncn4)c([N+](=O)[O-])c3)CC2)cc1` is “inactive”; for `CCC(C)c1ccc(NC(=S)N2CCCC2)cc1` (centres undefined) it is 10.3 µM (active); for `NC(=O)C1CCN(C(=O)c2cn(-c3ccccc3)nc2-c2cccnc2)CC1` it is “inactive”.
Consider `O=[N+]([O-])c1ccc(S(=O)(=O)Nc2cccc(-c3ccc(N4CCCC4)nn3)c2)cc1`, for which the Potency entry is “inactive”.
The entry for `O=C(Nc1ccc(C(=O)O)cc1)/C(=C\c1ccccc1)NC(=O)c1ccc(Br)cc1` is “inactive”; for `C/C(=C(\C#N)C(=O)NCCCN1CCOCC1)N(C)C` it is “inactive”.
The entry for `CC(=O)c1ccc(N2CCN(CC(O)c3ccccc3)CC2)cc1` (centres undefined) is “inactive”.
In the case of `CSCCC(NC(=O)C1CCC(C)CC1)C(=O)NCc1ccco1` (centres undefined), the Potency result is “inactive”.
The figure for `O=C(CSc1nc2nccnc2c(=O)n1CCc1c[nH]c2ccccc12)Nc1ccccc1F` is 8.2 µM (active); for `NC(=O)C1(Nc2ccccc2Cl)CCCC1` it is “inactive”.
On to `Cc1ccc(-c2cc(-c3coc4ccccc4c3=O)c3c(n2)-c2cc(Cl)ccc2OC3)cc1`, for which the Potency result was “inactive”.
The same measure for `CCOC(=O)c1sc(NC(=O)C(CC)Sc2nccn2C)nc1C` (centres undefined): “inactive”.
As for `O=C1OC(NC(=O)c2ccccc2)C(N2CCOCC2)=C1Cl` (centres undefined), the Potency result is “inactive”.
Consider `CCOc1ccccc1NC(=O)Cn1nnc(C(=O)NCc2cccs2)c1N`, for which the Potency is 130 nM (active) and 51.7 nM (active).
The same measure for `CSCCC(NC(=O)c1ccco1)C(=O)Nc1cc(C)ccn1` (centres undefined): “inactive”; for `C=CCN(c1ccc(C(=O)Nc2cc(C)cc(C)c2)cc1)S(C)(=O)=O`: “inactive”.
The same measure for `CCc1nnc(NC(=O)c2ccc(S(=O)(=O)NC3CCCCC3)cc2)s1`: “inactive”; for `CN(C(=O)c1cccc(NC(=O)Cc2cccc(NC(=O)C3CCCN(C(=O)C4CC4)C3)c2)c1)C1CCC1` (centres undefined): “inactive”; for `O=[N+]([O-])/C=C/c1ccc2c(ccn2Cc2ccccc2)c1`: 4.11 µM (active).
The entry for `O=C1C(=O)N(c2ccccc2)C(c2ccccc2)C1c1ccccc1` (centres undefined) is “inactive”; for `C#CCOCCOCCOCCNc1nc(N2CCN(C(=O)[C@H](C(C)C)n3cc(CCO)nn3)CC2)nc(N2CCN(C(=O)[C@H](C(C)C)n3cc(CCO)nn3)CC2)n1` it is “inactive”.
